Ten compounds from PubChem BioAssay (NCATS) can be followed below.

The nature of assay [1]: qHTS to identify inhibitors of the type 1 interferon - major histocompatibility complex class I in skeletal muscle: primary screen against the NCATS Pharmaceutical Collection (AID 1347407).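 Further: luminescence of HiBiT knocked into endogenous HLA-B as interferon-induced MHC class I level; on the % scale 0 is the no-effect control and ±100 the full control effect.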 The method in brief: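 Cells were seeded with 4 ng/ml IFN-beta, incubated 1 h, then dosed with compounds over eight 1:5 steps up to 46 uM final. After 24 h at 37 C, HiBiT lytic reagent was added and luminescence read after 10 min lysis in the dark.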
In general terms: qHTS replaces the single test concentration by a dilution series.

Assay [2] deals with Protein phosphatase 1D (Homo sapiens) (UniProt O15297). The assay can be described thus: RapidFire Mass Spectrometry qHTS Assay for Modulators of WT P53-Induced Phosphatase 1 (WIP1) (AID 1347424).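 Further: amount of dephosphorylated VEPPL-S-QETFS peptide product formed by WIP1; series mostly up to about 63 µM; plate controls were DMSO wells for no effect and GSK830371 inhibitor control at 10 µM for full effect.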 The method in brief:
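10 nM WIP1 preincubated with compounds 1 hr at room temperature in pH 7.5 Tris buffer with 30 mM MgCl2, 1 mM TCEP; 2 uM VEPPL-pS-QETFS phosphopeptide for 5 min, formic acid quench; dephosphorylated product quantified by RapidFire MS against labelled standard.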

The target is the same in assay [3]. The assay can be described thus: Rhodamine-PBP qHTS Assay for Modulators of WT P53-Induced Phosphatase 1 (WIP1) (AID 1347425). Further: % of control where 0% means no effect. The procedure, abridged:
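Read-out: Rhodamine-PBP fluorescence (ex 525/em 598 nm) for released Pi, read each minute for 11 min after adding 10 uM VEPPL-pS-QETFS; signal taken as f1 minus pre-substrate f0. Enzyme 5 nM WIP1 with 1 hr room-temperature compound preincubation.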

Assay [4] in a line: Primary qHTS for inhibitors of La Crosse Virus (LACV) - induced cell death in SH-SY5Y cells (AID 1508616).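 Further: top concentration of the series differs between compounds; 0% = infected DMSO wells and 100% = uninfected DMSO wells; higher means more rescue of cells from virus-induced death.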 The procedure, abridged:
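Readout was luminescence from ATPLite 1step added after a 6-day LACV infection (0.01 MOI) of SH-SY5Y cells that had received pin-transferred compound 24 hr after seeding.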

Assay [5] has as its target Calcium and integrin-binding protein 1 (Homo sapiens) (UniProt Q99828). The assay can be described thus: Primary qHTS for Identification of Calcium Integrin Binding Protein 1 (CIB1) Competitor (AID 1508620).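 Further: GST tagged CIB1 binding a fluorescein labelled alphaIIb integrin peptide tracer; top concentration of the series differs between compounds; on the % scale 0 is the no-effect control and ±100 the full control effect.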 The method in brief:
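Fluorescence polarization competition: GST-tagged CIB1 (1 uM final) preincubated with compound 15 min at room temperature, then FITC-labelled alphaIIb peptide (100 nM final) added. After 15 min at room temperature, polarization read at Ex 480/Em 540.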

A short description of assay [6]: Primary qHTS for small molecule stabilizers of the endoplasmic reticulum resident proteome: Secreted ER Calcium Modulated Protein (SERCaMP) assay (AID 1508630). Further: potency means the concentration at half of the fitted maximal effect. The method in brief: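 GLuc-SERCaMP-expressing SH-SY5Y cells, pretreated 16 h with compound, are challenged with thapsigargin to empty ER calcium stores; after 4 h, coelenterazine is added directly to the medium and luminescence is imaged.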

A short description of assay [7]: Counterscreen qHTS for small molecule stabilizers of the endoplasmic reticulum resident proteome: GLuc-NoTag assay (AID 1508627).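 Further: SH-SY5Y cells given compound then 100 nM thapsigargin to empty ER calcium; series mostly up to about 76 µM; 0% = thapsigargin alone and -100% = DMSO vehicle control.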 The method in brief:
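SH-SY5Y cells stably expressing constitutively secreted GLuc without SERCaMP tag, exposed to compound for 19 hr, then to 100 nM thapsigargin for 4 hr at 37C. Medium luciferase was read by coelenterazine luminescence without lysis.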

Assay [8] in a line: Confirmatory qHTS for small molecule stabilizers of the endoplasmic reticulum resident proteome: Secreted ER Calcium Modulated Protein (SERCaMP) assay (AID 1508628).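 Further: SH-SY5Y cells given compound 16 h then thapsigargin 100 nM for 4 h; series mostly up to about 76 µM; on the % scale 0 is the no-effect control and ±100 the full control effect; nearly all actives have a fitted effect of over 40% in size.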 The procedure, abridged:
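We seeded SH-SY5Y-GLuc-SERCaMP cells, added compounds (three concentrations in the primary run, eleven up to 76.6 uM in confirmation), incubated 16 h, depleted ER calcium with thapsigargin, and read luciferase 4 h later.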

A short description of assay [9]: Cell Viability qHTS for small molecule stabilizers of the endoplasmic reticulum resident proteome (AID 1508629).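 Further: compound exposure about 46 h in total before the viability read.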 Further: potency means the concentration at half of the fitted maximal effect.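 On max response: human SH-SY5Y neuroblastoma cells carrying the GLuc-SERCaMP reporter; on the % scale 0 is the no-effect control and ±100 the full control effect.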 The settings on record: cell viability counter-screen, 100 nM thapsigargin for final 4 h.

The structures appear in SMILES notation. Inconclusive results are not listed. A number with no mark means an inactive call. Activity calls are given as the source filed them. The call rests on the fitted dose curve; in most records, active means well fitted curve in the direction sought with a large enough effect; inconclusive means small, poorly fitted or top-dose-only effect, or another doubt; inactive means no such curve, though single readings can be large; an effect the other way counts as inactive or inconclusive.

Sequence of Calcium and integrin-binding protein 1 (Homo sapiens) (Q99828 whole entry, looked up): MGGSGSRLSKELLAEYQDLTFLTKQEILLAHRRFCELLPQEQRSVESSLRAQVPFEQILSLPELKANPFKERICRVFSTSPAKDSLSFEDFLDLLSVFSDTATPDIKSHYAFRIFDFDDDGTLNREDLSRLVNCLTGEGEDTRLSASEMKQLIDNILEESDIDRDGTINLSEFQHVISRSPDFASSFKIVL
Sequence of Protein phosphatase 1D (Homo sapiens) (O15297 whole entry, looked up): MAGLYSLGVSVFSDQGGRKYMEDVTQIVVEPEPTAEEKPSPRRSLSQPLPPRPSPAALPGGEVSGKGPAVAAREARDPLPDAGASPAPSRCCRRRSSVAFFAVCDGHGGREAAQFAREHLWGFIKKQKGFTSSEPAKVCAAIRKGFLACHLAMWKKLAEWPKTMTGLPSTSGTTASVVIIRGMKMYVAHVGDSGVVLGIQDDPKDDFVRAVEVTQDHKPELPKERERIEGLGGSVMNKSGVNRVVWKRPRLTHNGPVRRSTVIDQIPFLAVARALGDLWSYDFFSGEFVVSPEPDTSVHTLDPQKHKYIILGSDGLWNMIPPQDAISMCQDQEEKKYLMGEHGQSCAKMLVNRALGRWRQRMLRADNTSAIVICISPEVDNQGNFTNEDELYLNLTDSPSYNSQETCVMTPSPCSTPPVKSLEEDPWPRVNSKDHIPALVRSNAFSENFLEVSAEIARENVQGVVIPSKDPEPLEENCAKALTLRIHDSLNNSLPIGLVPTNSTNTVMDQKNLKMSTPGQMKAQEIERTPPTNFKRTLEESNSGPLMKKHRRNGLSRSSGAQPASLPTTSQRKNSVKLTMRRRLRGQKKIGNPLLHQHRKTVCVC

Consider `O=C(CCN1CCC(c2ccccc2)C1)c1ccc2c(c1)OCCO2` (centres undefined), for which the Potency result in assay [1], in assay [2], in assay [4], in [5] and in assay [6] was “inactive” in each case. In [3], the outcome was inactive.

As to `CC(C)(Oc1ccc(Cl)cc1)C(=O)O`, the Potency entry in [1], in assay [2], in assay [4], in [5] and in assay [6] was “inactive” in each case. The compound was classed as inactive in assay [3].

Turning to `C#C[C@]1(O)CC[C@H]2[C@@H]3CCc4cc(OC5CCCC5)ccc4[C@H]3CC[C@@]21C`, the Potency entry in [1], in assay [2], in assay [4], in [5] and in [6] was “inactive” in each case. Moreover, the outcome in [3] was inactive.

As for `CCN(CCCc1ccccc1)CCCc1ccccc1`, the Potency entry in [1], in [2], in assay [4] and in assay [5] was “inactive” in each case. In assay [3], the outcome was inactive.

In the case of `CC(=O)N/N=C/c1ccc([N+](=O)[O-])o1`, the Potency result in [1], in assay [2], in assay [4], in assay [5] and in [6] was “inactive” each time. Also, the compound was classed as inactive in assay [3].

For `CN1[C@@H]2CC[C@H]1CC(OC(=O)c1c[nH]c3ccccc13)C2` (some centres undefined), the Potency entry in [1], in assay [2], in [4], in assay [5] and in assay [8] was “inactive” each time. In addition, the call in [3] and in assay [7] was inactive. Moreover, the Potency in assay [6] is 35.5 µM (active).

Take `O=S1(=O)c2cccc3cccc(c23)N1CCCN1CCN(c2ccc(F)cc2)CC1`: the Potency entry in assay [1], in assay [2], in assay [4], in assay [5] and in assay [6] was “inactive” in each case. The result in assay [3] was inactive.

On to `CC(=O)Oc1ccc(C(=C2CCCCC2)c2ccc(OC(C)=O)cc2)cc1`, for which the Potency entry in assay [1], in assay [2], in assay [4], in assay [5] and in assay [8] was “inactive” in each case. For the same compound, the outcome in assay [3] was inactive.

Regarding `C[C@@H]1CN(CCCn2c3ccccc3c3ccccc32)C[C@H](C)N1`, the Potency result in assay [1], in [2], in assay [4], in assay [5] and in [8] was “inactive” in each case. In assay [3], the compound was called inactive. The Potency in [9] was 31.6 µM (active).

As for `CCCCCCCCCCCCCCCCCC(=O)OCC(O)CO` (centres undefined), the Potency result in [1], in assay [2], in [4], in [5] and in assay [8] was “inactive” throughout. For the same compound, the call in assay [3] and in assay [7] was inactive. Besides, the max response in assay [9] is 15.4%.
